Our source for the growth values is PubChem BioAssay (NCI).

The panel holds about 83,000 compounds, 20% with a hit somewhere; the sample as a whole holds those more often.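 Note: values are percent growth. 100 is the growth of untreated cells, values between 100 and 0 indicate rising inhibition; between -100 and 0 indicates cell death.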 A number with no mark means an inactive call. The source made the active and inactive calls. The calls were made as follows: active = growth percent below 10; inactive = the rest.

Assay in all cases: NCI-60 one-dose screen, 48 h (100 = growth as untreated, 0 = no growth, -100 = all killed)
One assay relates to HCT-15 colon. The note with it: 10 µM unless noted.
The next assay concerns HT29 colon. The note with it: 10 µM unless noted.
Another assay relates to SNB-75 CNS. The note with it: 10 µM unless noted.
Another assay has as its system SNB-19 CNS. The note with it: 10 µM unless noted.
In another assay the test system is U251 CNS. The note with it: 10 µM unless noted.
In the next assay the test system is PC-3 prostate. The note with it: 10 µM unless noted.
The test system of the next assay is SK-MEL-5 melanoma. The note with it: 10 µM unless noted.
The next assay has as its system UACC-62 melanoma. The note with it: 10 µM unless noted.
The next assay deals with LOX IMVI melanoma. The note with it: 10 µM unless noted.
In another assay the test system is SK-MEL-28 melanoma. The note with it: 10 µM unless noted.
For a further assay, the system named is SK-MEL-2 melanoma. The note with it: 10 µM unless noted.
A further assay relates to EKVX NSCLC. The note with it: 10 µM unless noted.
A further assay relates to SN12C renal. The note with it: 10 µM unless noted.
A further assay concerns UO-31 renal. The note with it: 10 µM unless noted.
The subject of another assay is TK-10 renal. The note with it: 10 µM unless noted.
Another assay relates to ACHN renal. The note with it: 10 µM unless noted.
A further assay deals with CAKI-1 renal. The note with it: 10 µM unless noted.
A further assay has as its system A498 renal. The note with it: 10 µM.
For a further assay, the system named is CCRF-CEM leukemia. The note with it: 10 µM unless noted.
The next assay concerns HL-60(TB) leukemia. The note with it: 10 µM unless noted.

For the compound `Fc1ccc(C2=CCNCC2)cc1`, the growth was 109% in the assay on HCT-15 colon; 109% with HT29 colon; 84.1% in the assay on SNB-75 CNS; 109% in the assay on SNB-19 CNS; 96.9% in the assay with U251 CNS; 101% in the assay on PC-3 prostate. For the same compound, the growth with SK-MEL-5 melanoma was 91.9%; in the assay with UACC-62 melanoma it was 86.4%; in the assay on LOX IMVI melanoma, 90.1%; with SK-MEL-28 melanoma, 107%; in the assay on SK-MEL-2 melanoma it was 109%; in the assay on EKVX NSCLC, 86.2%. The growth was 73% with SN12C renal; 84.7% in the assay on UO-31 renal; 86.5% with TK-10 renal; 108% with ACHN renal; 79.5% with CAKI-1 renal; 87.8% in the assay on A498 renal. The growth in the assay with CCRF-CEM leukemia was 118%.
`CC(=O)OC1C(OC/C2=C/C3[C@@H](C(C)C)CC=C(C)[C@@H]3CC(OC(=O)/C=C/c3cn(C)cn3)[C@]3(C)C=C[C@@]2(O)O3)OCC(O)C1O` (some centres undefined): the growth with HCT-15 colon was 36.2%; with HT29 colon it was 8.89% (active); in the assay on SNB-75 CNS it was -28.6% (active); in the assay with SNB-19 CNS, 37%; in the assay on U251 CNS it was 18.2%; in the assay with PC-3 prostate it was 26.5%. The growth was 7.53% (active) in the assay with SK-MEL-5 melanoma; 26.5% with UACC-62 melanoma; 35.2% in the assay with LOX IMVI melanoma; 45.7% in the assay on SK-MEL-28 melanoma; 45.6% in the assay with SK-MEL-2 melanoma; 33.9% in the assay with EKVX NSCLC. In addition, the growth in the assay with SN12C renal is 44.2%; in the assay on UO-31 renal, 40.4%; in the assay with TK-10 renal it was 32.3%; in the assay with ACHN renal, 45%; with CAKI-1 renal it was 37%; in the assay with A498 renal, 13.2%. Further, the growth in the assay on HL-60(TB) leukemia was -3.65% (active); with CCRF-CEM leukemia, 22.5%.
For `O=C(Nc1ccc([N+](=O)[O-])cc1)C(Cl)(Cl)Cl`, the growth with HCT-15 colon was 80.8%; with HT29 colon, 101%; with SNB-75 CNS, 96.6%; in the assay on SNB-19 CNS it was 94.7%; in the assay with U251 CNS it was 93.9%; in the assay with PC-3 prostate it was 95.1%. The growth in the assay on SK-MEL-5 melanoma is 99.4%; with UACC-62 melanoma, 84.9%; in the assay with LOX IMVI melanoma, 63.3%; in the assay on SK-MEL-28 melanoma, 103%; in the assay with SK-MEL-2 melanoma, 102%; in the assay with EKVX NSCLC, 89.4%. Further, the growth with SN12C renal was 95.3%; in the assay on UO-31 renal, 87.3%; in the assay with TK-10 renal it was 113%; with ACHN renal it was 86.9%; in the assay on CAKI-1 renal it was 83.3%; in the assay with HL-60(TB) leukemia, 108%. For the same compound, the growth in the assay on CCRF-CEM leukemia was 101%.
Regarding `CCC(C)(C)[C@H](NC(=O)[C@H]1CCCCN1C)C(=O)N(C)[C@H](C[C@@H](OC(C)=O)c1nc(C(=O)N[C@@H](Cc2ccccc2)C[C@H](C)C(=O)O)cs1)C(C)C`, the growth in the assay with HCT-15 colon is 6.87% (active); in the assay with HT29 colon it was -2.9% (active); in the assay on SNB-75 CNS, 6.25% (active); in the assay on SNB-19 CNS, 17.8%; with U251 CNS it was 12.1%; in the assay on PC-3 prostate, 24.9%. For the same compound, the growth in the assay on SK-MEL-5 melanoma is -18.1% (active); in the assay on UACC-62 melanoma it was 30.9%; in the assay on LOX IMVI melanoma, 16.1%; with SK-MEL-28 melanoma, 44.6%; with SK-MEL-2 melanoma, 21.9%; in the assay with EKVX NSCLC, 52.6%. Besides, the growth in the assay on SN12C renal is 17.5%; in the assay with UO-31 renal, 32.9%; in the assay on TK-10 renal, 35.1%; with ACHN renal, 11.4%; with CAKI-1 renal, 29%; with HL-60(TB) leukemia, -8.72% (active).
Consider `Cc1sc2c(c1C)C(c1ccc(Cl)cc1)=N[C@@H](CC(=O)OC(C)(C)C)c1nnc(C)n1-2`, for which the growth is 12.9% in the assay on HCT-15 colon; 18% in the assay on HT29 colon; 18.6% with SNB-75 CNS; 45.4% with SNB-19 CNS; 52.4% in the assay with U251 CNS; 53.3% in the assay on PC-3 prostate. The growth in the assay with SK-MEL-5 melanoma is 21.1%; with UACC-62 melanoma, 26.9%; in the assay on LOX IMVI melanoma, 7.81% (active); in the assay with SK-MEL-28 melanoma, 38.4%; in the assay on SK-MEL-2 melanoma it was 48.8%; with EKVX NSCLC it was 42.2%. Also, the growth is 49.5% in the assay with SN12C renal; 13.4% in the assay with UO-31 renal; 22.5% in the assay on TK-10 renal; 31.1% in the assay on ACHN renal; 21.6% in the assay with CAKI-1 renal; -11.8% (active) in the assay with A498 renal. The growth in the assay with HL-60(TB) leukemia is 4.3% (active); in the assay with CCRF-CEM leukemia it was 38.7%.
With `COc1cccc(/C=C/[N+](=O)[O-])c1`, the growth in the assay with HCT-15 colon was -9.58% (active); in the assay with HT29 colon, -48.6% (active); with SNB-75 CNS, 68.1%; with SNB-19 CNS, 71.8%; in the assay with U251 CNS, 54.4%; with PC-3 prostate it was 63.6%. Besides, the growth is 80.6% with SK-MEL-5 melanoma; 92.6% in the assay with UACC-62 melanoma; -80.6% (active) in the assay with LOX IMVI melanoma; 50.2% in the assay with SK-MEL-28 melanoma; 97.4% in the assay on SK-MEL-2 melanoma; 89.2% in the assay on EKVX NSCLC. Moreover, the growth in the assay with SN12C renal was 99.5%; with UO-31 renal, 45.8%; in the assay on TK-10 renal it was 90.9%; with ACHN renal, 74.7%; with CAKI-1 renal it was 96.8%; in the assay with A498 renal, 43.8%. Also, the growth in the assay with CCRF-CEM leukemia is 51.2%.
For the compound `Nc1ccc2c(c1)Cc1cc(Br)ccc1-2`, the growth in the assay on HCT-15 colon was 101%; with HT29 colon, 119%; with SNB-75 CNS, 76.6%; in the assay on SNB-19 CNS it was 101%; in the assay with U251 CNS, 104%; in the assay on PC-3 prostate it was 89.6%. Besides, the growth in the assay with SK-MEL-5 melanoma was 104%; in the assay with UACC-62 melanoma, 88.8%; with LOX IMVI melanoma, 94.2%; in the assay with SK-MEL-28 melanoma, 116%; with SK-MEL-2 melanoma, 112%; in the assay with EKVX NSCLC it was 64.2%. Also, the growth in the assay on SN12C renal was 85.3%; with UO-31 renal, 49%; with TK-10 renal it was 123%; in the assay with ACHN renal it was 106%; in the assay with CAKI-1 renal it was 98.1%; with A498 renal, 76.4%. Moreover, the values for the growth in the assay on HL-60(TB) leukemia and with CCRF-CEM leukemia were 47.8% and 50%, respectively.
Regarding `CCN1C(=O)C(=C/C=C/c2ccccc2)C(=O)N(CC)C1=O`, the growth with HCT-15 colon is 62.6%; with HT29 colon, 66%; in the assay on SNB-75 CNS, 96.8%; in the assay with SNB-19 CNS, 69.9%; with U251 CNS, 54.9%; with PC-3 prostate, 61.7%. Moreover, the growth was 89.8% in the assay on SK-MEL-5 melanoma; 79% in the assay with UACC-62 melanoma; 17% with LOX IMVI melanoma; 104% in the assay with SK-MEL-28 melanoma; 99.9% with SK-MEL-2 melanoma; 112% with EKVX NSCLC. For the same compound, the growth in the assay on SN12C renal was 75.8%; with UO-31 renal, 70.1%; in the assay on TK-10 renal, 94.3%; with ACHN renal, 70.3%; in the assay on CAKI-1 renal, 87.8%; with A498 renal, 94.3%. The growth in the assay with CCRF-CEM leukemia was -14.1% (active).
